This is a sample that favours compounds with a hit; in the whole collection about 1.5% have one here.
HttQ103 aggreg: mutant huntingtin aggregation inhibition; PC12 HttQ103-GFP aggregates, Acumen cytometry, 40 h; Potency, µM (titrated, usually from 46.1 µM), for inactives: at the top dose activity change, negative = inhibition, hits mostly inhibitors; AID 1688; hit rate 1.1% among 220,000; also: % is scaled to controls: 0 for no effect and ±100 for the full control effect; nearly all actives have a fitted effect of over 60% in size
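PC12 cells stably carrying ecdysone-inducible HTT exon 1 Q103–GFP were induced with tebufenozide (100 nM final) and treated with library compounds in titration. GFP aggregates in lysates were counted by laser scanning cytometry.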
HTT cytoprotect: Huntington cell model cytoprotection by ATP luminescence; PC12 HTT-Q103 induced, cytoprotection, ATP luminescence, 40 h; Potency, µM (top dose mostly 56.4 µM), for inactives: cytoprotection (ATP increase), actives largely listed as activators; hit rate 0.14% among 230,000; also: % of control where 0% means no effect; nearly all actives have a fitted effect of over 45% in size
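PC12 cells with ecdysone-inducible HTT exon 1 Q103-GFP, induced with 100 nM tebufenozide and co-treated with library compounds in a dose series (1536-well, 1500 cells/well). Cytoprotection read as ATP content by ATPlite luminescence.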
LMNA splice mod: LMNA splicing modulation | HeLa LMNA splicing GFP/RFP minigene ratio, 48 h | Potency, µM (doses to about 46.1 µM), for the others: at the highest dose ratio change, negative = inhibition, most hits filed as inhibitors | hit rate 0.01% among 200,000 | AID 1487; active = well fitted inhibition curve with a large enough effect in the signal ratio, with a control signal flat, not every such curve was filed as active; inconclusive = small, poorly fitted or top-dose-only effect, or effect the other way, or a change in a side signal; the % refers to the signal ratio; also: % is scaled to controls: 0 for no effect and ±100 for the full control effect
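Read-out is the ratio of GFP to DsRed2 object intensity, acquired by 488 nm laser-scanning cytometry on HeLa lamin A-EGFP minigene reporter cells. Compound incubation 48 hrs at 37 °C in Opti-MEM with 2% FBS; DMSO 0.5% final.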
NPSR antag: neuropeptide S receptor (human) antagonism, cAMP | Q6W5P4 | CHO-NPSR cells, cAMP TR-FRET, antagonist mode | Potency, µM (titrated, usually from 38.3 µM), for inactives: at the highest dose activity change, negative = inhibition, actives largely listed as inhibitors | hit rate 1% among 220,000 | AID 1461; also: % is scaled to controls: 0 for no effect and ±100 for the full control effect; nearly all actives have a fitted effect of over 50% in size
Target sequence (Q6W5P4 whole entry, looked up): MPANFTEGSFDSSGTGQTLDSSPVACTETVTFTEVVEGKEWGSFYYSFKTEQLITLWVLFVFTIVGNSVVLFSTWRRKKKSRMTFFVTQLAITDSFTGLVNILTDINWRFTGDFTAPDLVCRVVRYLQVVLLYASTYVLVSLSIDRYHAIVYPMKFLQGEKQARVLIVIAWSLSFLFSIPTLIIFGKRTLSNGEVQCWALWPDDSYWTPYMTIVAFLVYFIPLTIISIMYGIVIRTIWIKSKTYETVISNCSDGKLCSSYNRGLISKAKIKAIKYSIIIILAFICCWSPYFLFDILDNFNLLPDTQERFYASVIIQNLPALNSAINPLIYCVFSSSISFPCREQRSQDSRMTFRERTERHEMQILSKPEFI
Epigenetic reg: epigenetic control regulation, reporter derepression; AID 1865; Potency, µM (top dose mostly 53.9 µM), inactives show top-dose GFP activation, actives largely listed as activators; hit rate 0.2% among 280,000; murine LDR cells, GFP reporter derepression, 30 h; also: % of control where 0% means no effect; nearly all actives have a fitted effect of over 60% in size
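Murine LDR cells carrying a silenced, genomically integrated CMV-driven GFP reporter were exposed to compound for 30 hours at 37 C. After PBS washes, GFP-positive cells (20–120 um objects) were counted by laser-scanning microplate cytometry.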
* = called active by the depositor; [ ] = remark or other dose. Unless noted, calls follow the shape of the dose curve; as a rule, active = well fitted curve in the direction sought with a large enough effect; inconclusive = small, poorly fitted or top-dose-only effect, or another doubt; inactive = no such curve, though single readings can be large; an effect the other way counts as inactive or inconclusive. Potency is read from the fitted curve at half-maximal effect.

Results for O=[N+]([O-])c1ccc(/C=N/N=C/c2ccc([N+](=O)[O-])o2)o1 ?
HttQ103 aggreg: 6%[9.22 µM]; HTT cytoprotect: -179%; LMNA splice mod: inconclusive; NPSR antag: 5µM*; Epigenetic reg: 2%

Results for S=C1N[C@H](c2ccccc2)N[C@H](c2ccccc2)S1 ?
HTT cytoprotect: 21%[10 µM]

What do the screens show for `COC(=O)C1OC(=O)C2OC23[C@]2(C)C(OC(C)=O)CC4C(C)(C)C(=O)CC[C@]4(C)C2CC[C@@]13C` (some centres not stated)?
LMNA splice mod: 4%; Epigenetic reg: -1%

How did CCOC(=O)c1c(-c2ccc(F)cc2)csc1NC(=O)C1CC=CCC1C(=O)O (configuration not stated) do in these assays?
HttQ103 aggreg: 21%[9.22 µM]; HTT cytoprotect: -20%; LMNA splice mod: -7%[46 µM]; NPSR antag: -22%; Epigenetic reg: 0%

What do the screens show for `CCn1cc(C(=O)O)c(=O)c2cc(F)c(N3CCN(S(=O)(=O)c4ccc(NC(=O)OC)cc4)CC3)cc21`?
HttQ103 aggreg: 32µM*; HTT cytoprotect: -11%[10 µM]; LMNA splice mod: inconclusive; NPSR antag: -2%; Epigenetic reg: -1%

How did C/C(=N\OCC(=O)Nc1ccc2c(c1)OCCO2)c1ccc2c(c1)OCCO2 do in these assays?
HttQ103 aggreg: 28µM*; HTT cytoprotect: -13%[10 µM]; LMNA splice mod: -20%; NPSR antag: -6%[46.1 µM]; Epigenetic reg: 1%

Results for N[C@@H](CCCCO)C(=O)O ?
HTT cytoprotect: -7%[10 µM]

How did Cc1sc2ncnc(N(C)Cc3cccs3)c2c1C do in these assays?
HttQ103 aggreg: inconclusive; HTT cytoprotect: -4%; LMNA splice mod: inconclusive; NPSR antag: -23%[46.1 µM]; Epigenetic reg: -1%

Results for CCSc1nc(-c2ccccc2)nc(C(Cl)Cl)n1 ?
HttQ103 aggreg: 10µM*; HTT cytoprotect: 6%[1.9 µM]; LMNA splice mod: inconclusive; NPSR antag: -33%; Epigenetic reg: 1%

Results for COc1ccc(C(=O)c2c(C(F)(F)F)oc3c2C(=O)c2ccccc2C3=O)cc1 ?
HttQ103 aggreg: 3.2µM*; HTT cytoprotect: -85%; LMNA splice mod: inconclusive; NPSR antag: 18%[46.1 µM]; Epigenetic reg: 0%

Results for N#C/C(=C/c1ccc(N2CCOCC2)o1)c1ccc(Cl)cc1 ?
HttQ103 aggreg: inconclusive; HTT cytoprotect: inconclusive; LMNA splice mod: 13%; NPSR antag: inconclusive; Epigenetic reg: 3.2µM*

What do the screens show for `CCOc1ccc(S(=O)(=O)N(CC(=O)NCCSc2ccccc2)c2ccccc2)cc1`?
Epigenetic reg: -1%

Results for COc1ccc(-c2csc(NC(=S)NC(=O)/C=C/c3ccco3)n2)cc1OC ?
HttQ103 aggreg: 4%; HTT cytoprotect: -30%[10 µM]; LMNA splice mod: inconclusive; NPSR antag: 1µM*; Epigenetic reg: 0%

What do the screens show for `N#Cc1c(-c2ccccc2)nc(SCC(=O)Nc2ccccc2)[nH]c1=O`?
HttQ103 aggreg: 17%; HTT cytoprotect: -6%[10 µM]; LMNA splice mod: -4%; NPSR antag: -32%; Epigenetic reg: 0%

Results for CCc1c(O)nc(SCC(=O)Nc2ccc(C)cc2)n(C2CCCCC2)c1=O ?
HttQ103 aggreg: 11µM*; HTT cytoprotect: -33%[0.074 µM]; LMNA splice mod: inconclusive; NPSR antag: inconclusive; Epigenetic reg: 1%

Results for Cc1nc(N2CCc3ccccc3C2)[nH]c(=O)c1Cc1ccccc1 ?
HttQ103 aggreg: -3%[9.22 µM]; HTT cytoprotect: -4%[10 µM]; NPSR antag: -13%; Epigenetic reg: 1%

How did O=C(Nc1ccc2c(c1)Cc1ccccc1-2)[C@@H]1[C@H](C(=O)O)[C@]2(Cl)C(Cl)=C(Cl)[C@@]1(Cl)C2(Cl)Cl do in these assays?
HTT cytoprotect: -4%[10 µM]

Results for CCCCOc1ccc(-c2c(C(=O)Nc3ccccc3)c(C)[nH]c(=S)c2C#N)cc1 ?
HttQ103 aggreg: 2%; HTT cytoprotect: 20%; LMNA splice mod: 5%[46 µM]; NPSR antag: 10µM*; Epigenetic reg: 1%

Results for CCOC(=O)CN1C(=O)C(CC)Oc2ccccc21 (configuration not stated) ?
HttQ103 aggreg: 11%; HTT cytoprotect: -11%[0.074 µM]; LMNA splice mod: 4%; NPSR antag: 6%[46.1 µM]; Epigenetic reg: -1%

Results for COc1cccc(Nc2nc(NCC3CCCO3)c3ccccc3n2)c1 (configuration not stated) ?
HttQ103 aggreg: 10µM*; HTT cytoprotect: -132%; LMNA splice mod: -11%; NPSR antag: inconclusive; Epigenetic reg: 1%
